Experimental findings from PubChem BioAssay (Tox21) are described below.

Each structure is given as a SMILES string. Inconclusive results are not listed. Active and inactive are the calls of the source. Unless noted, calls come from the whole dose curve; as a rule, active = well fitted curve in the direction sought with a large enough effect in the repeat runs; inconclusive = weak or mixed curves; inactive = no such curve, though single readings can be large; an effect the other way counts as inactive or inconclusive.

The nature of test [1]: qHTS assay to identify small molecule antagonists of the glucocorticoid receptor (GR) signaling pathway - cell viability counter screen (AID 720693). Note: nearly all actives have a fitted effect of over 55% in size.
Test [2] is described as follows: qHTS assay for identifying genotoxic compounds that show differential cytotoxicity against isogenic chicken DT40 cell lines with known DNA damage response pathways - wild type cell line (AID 743012). Note: nearly all actives have a fitted effect of over 60% in size. Note: potency is the fitted concentration of half-maximal effect. In outline:
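Parental DNA repair-proficient DT40 cells, 300 per well, were pre-incubated ~0.5 h at 37 C/5% CO2, pin-dosed with compounds in DMSO, then incubated 40 h. Viability was read as CellTiter-Glo luminescence after 30 min at room temperature.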

Test [3] is described as follows: qHTS assay for identifying genotoxic compounds that show differential cytotoxicity against isogenic chicken DT40 cell lines with known DNA damage response pathways - Rev3 mutant cell line (AID 743014). Note: nearly all actives have a fitted effect of over 55% in size. Note: potency is the fitted concentration of half-maximal effect.
Test [4] can be described thus: qHTS assay for identifying genotoxic compounds that show differential cytotoxicity against isogenic chicken DT40 cell lines with known DNA damage response pathways - Rad54/Ku70 mutant cell line (AID 743015). Note: nearly all actives have a fitted effect of over 60% in size. Note: potency is the fitted concentration of half-maximal effect.
Test [5] is described as follows: qHTS assay to identify small molecule antagonists of the androgen receptor (AR) signaling pathway - cell viability counter screen (AID 743033; note: nearly all actives have a fitted effect of over 45% in size).
The nature of test [6]: qHTS assay to identify small molecule antagonists of the androgen receptor (AR) signaling pathway using the MDA cell line - cell viability counter screen (AID 743041; note: nearly all actives have a fitted effect of over 45% in size; note: potency is the fitted concentration of half-maximal effect). Summed up: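 Same-well cytotoxicity was assessed by CellTiter-Fluor in MDA-kb2 AR-luc cells after 16 h of compound treatment under R1881 agonism.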
For test [7], the target named is Androgen receptor (Homo sapiens) (UniProt P10275). The test can be described thus: qHTS assay to identify small molecule antagonists of the androgen receptor (AR) signaling pathway (AID 743035; active = well fitted inhibition curve with a large enough effect in the signal ratio in the repeat runs, not every such curve was filed as active; the % refers to the signal ratio; note: potency is the fitted concentration of half-maximal effect). Summed up: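 HEK293 cells stably carrying a UAS-driven beta-lactamase reporter (AR-UAS-bla GripTite) were plated for 4 h at 37C, then given compound and the agonist R1881 and incubated 16 h. Reporter activity was read by LiveBLAzer B/G FRET fluorescence after 2 h at room temperature.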

Test [8] has the same target. The test is described as follows: qHTS assay to identify small molecule agonists of the androgen receptor (AR) signaling pathway (AID 743036; active = well fitted activation curve with a large enough effect in the signal ratio in the repeat runs, with a control signal flat, not every such curve was filed as active; the % refers to the signal ratio). In outline:
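Beta-lactamase under UAS control, stably integrated in HEK293 GripTite cells, reports receptor activation. After 16 h compound treatment, cells received FRET substrate for 2 h at room temperature before fluorescence reading.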

Test [9] has the same target. The test is described as follows: qHTS assay to identify small molecule agonists of the androgen receptor (AR) signaling pathway using the MDA cell line (AID 743040; note: nearly all actives have a fitted effect of over 20% in size). In outline: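 Human breast carcinoma MDA-kb2 reporter cells (MMTV-luc, AR/GR elements) were treated for 16 h at 37C in 0% CO2 following a 5 h settling period. Signal was quantified by ONE-Glo luminescence.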

The target is the same in test [10]. The test is described as follows: qHTS assay to identify small molecule antagonists of the androgen receptor (AR) signaling pathway using the MDA cell line (AID 743042; note: nearly all actives have a fitted effect of over 55% in size; note: potency is the fitted concentration of half-maximal effect). In outline: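 MDA-kb2 breast carcinoma cells carrying MMTV-luciferase (AR/GR responsive) were co-treated with compounds and the agonist R1881 for 16 h at 37C. Inhibition read as ONE-Glo luminescence; CellTiter-Fluor fluorescence measured in parallel for cytotoxicity.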

Androgen receptor (Homo sapiens), sequence (P10275 whole entry, looked up): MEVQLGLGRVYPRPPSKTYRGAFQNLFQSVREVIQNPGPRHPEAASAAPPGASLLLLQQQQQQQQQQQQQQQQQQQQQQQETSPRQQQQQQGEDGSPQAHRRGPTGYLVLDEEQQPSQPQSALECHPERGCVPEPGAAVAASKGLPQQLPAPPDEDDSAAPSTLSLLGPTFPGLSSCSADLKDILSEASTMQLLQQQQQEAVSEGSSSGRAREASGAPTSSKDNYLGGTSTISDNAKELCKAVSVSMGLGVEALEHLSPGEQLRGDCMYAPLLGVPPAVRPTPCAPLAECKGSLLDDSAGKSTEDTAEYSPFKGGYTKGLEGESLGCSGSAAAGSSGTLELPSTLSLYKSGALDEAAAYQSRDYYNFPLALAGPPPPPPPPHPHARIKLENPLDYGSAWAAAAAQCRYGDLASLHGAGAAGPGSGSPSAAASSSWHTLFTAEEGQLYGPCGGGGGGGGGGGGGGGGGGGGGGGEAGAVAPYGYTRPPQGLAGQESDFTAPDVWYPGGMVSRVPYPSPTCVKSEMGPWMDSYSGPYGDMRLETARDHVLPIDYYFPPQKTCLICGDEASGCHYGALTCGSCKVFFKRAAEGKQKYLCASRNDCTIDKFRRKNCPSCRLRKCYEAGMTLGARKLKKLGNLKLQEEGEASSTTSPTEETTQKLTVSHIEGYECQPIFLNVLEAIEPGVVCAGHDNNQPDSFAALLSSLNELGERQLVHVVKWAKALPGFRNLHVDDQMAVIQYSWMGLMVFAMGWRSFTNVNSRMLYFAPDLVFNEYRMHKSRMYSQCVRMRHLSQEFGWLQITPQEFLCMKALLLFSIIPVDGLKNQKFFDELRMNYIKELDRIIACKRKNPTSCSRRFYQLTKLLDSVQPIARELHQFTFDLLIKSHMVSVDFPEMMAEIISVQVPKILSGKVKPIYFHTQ

With `CCCCC/C=C\C/C=C\CCCCCCCC(=O)NC(C)c1ccccc1` (stereo unspecified), the Potency result in test [1], in test [2], in test [3], in [4], in test [5] and in [6] was “inactive” in each case.
Turning to `C/C=C/C=C/CO`, the Potency entry in [1], in test [2], in test [5] and in [6] was “inactive” each time. Besides, in test [3], the Potency was 61.1 µM (active).
For `O=C(OCCc1ccccc1)c1ccccc1`, the Potency result in test [1], in test [2], in test [3], in test [4] and in test [6] was “inactive” throughout.
Regarding `CCN(CC)CCOC(=O)C(c1ccccc1)C1CCCCC1` (stereo unspecified), the Potency entry in test [1] and in [6] was “inactive” throughout. Also, the Potency in test [2] was 21.1 µM (active); in [3] it was 10.6 µM (active); in test [4], 23.7 µM (active).
With `O=C(OCCCCCCOC(=O)c1ccccc1)c1ccccc1`, the Potency result in test [1] and in test [6] was “inactive” in each case. Moreover, the Potency was 61.1 µM (active) in [2], 61.1 µM (active) in [3] and 54.5 µM (active) in test [4].
Consider `C=CC1CC2C=CC1C2` (stereo unspecified), for which the Potency entry in test [1], in test [3], in test [4], in test [5] and in test [6] was “inactive” each time.
For the compound `CCCCCCCCCCCCCCCCOS(=O)(=O)O`, the Potency entry in test [1], in test [2], in test [3], in test [7], in test [8] and in test [9] was “inactive” throughout. The Potency result in [6] and in test [10] was “inactive” in each case.
Consider `c1ccc(-c2ccccn2)nc1`, for which the Potency result in test [1], in test [5], in test [8], in test [9], in test [6] and in [10] was “inactive” each time. Besides, the Potency in test [3] and in test [4] was 24.3 µM (active) each time.
Regarding `Cc1nn(C)c(Oc2ccccc2)c1/C=N/OCc1ccc(C(=O)OC(C)(C)C)cc1`, the Potency result in [1], in test [8] and in test [9] was “inactive” throughout. In addition, the Potency was 0.0022 µM (active) in test [2]; 0.0024 µM (active) in [3]; 0.123 µM (active) in [7]; 0.0077 µM (active) in test [6]; 0.0024 µM (active) in [10].
As to `Cc1cc(N)c2cc(NC(=O)Nc3ccc4nc(C)cc(N)c4c3)ccc2n1`, the Potency result in [1], in test [5], in test [8] and in test [9] was “inactive” each time. Besides, the Potency in [3] is 21.1 µM (active); in [4] it was 16.8 µM (active).
As for `O=C(O)C1(C(=O)Nc2ccc(Cl)cc2Cl)CC1`, the Potency result in test [1], in [9], in test [6] and in test [10] was “inactive” in each case. Besides, the Potency in test [2] is 61.1 µM (active); in [3], 68.6 µM (active).
For the compound `CCCCCCCCCCCc1ccccc1`, the Potency entry in test [1], in test [2], in [5] and in test [6] was “inactive” throughout. Moreover, in test [3], the Potency was 60.3 µM (active).
For `CCC(Cl)CCC(Cl)C(Cl)CC(Cl)C(Cl)C(Cl)CCl` (stereo unspecified), the Potency entry in test [1], in test [3], in [4] and in test [5] was “inactive” each time.
